Here are results for 40 compounds from PubChem BioAssay (Tox21).

SMILES strings stand for the structures. Several values for one entry are separate records, joined by “and”; a condition that tells them apart may be missing. Equal values may be shown once. Inconclusive results are not listed. A call without a number means that no potency is given here. Activity calls are given as the source filed them. The call rests on the fitted dose curve.
Potency means the concentration at half of the fitted maximal effect.

This experiment can be described thus: Nuclear factor erythroid 2-related factor 2/antioxidant responsive element (Nrf2/ARE) small molecule agonists: luciferase reporter gene qHTS assay in human keratinocytes (AID 1919969). Further: nearly all actives have a fitted effect of over 35% in size. The settings on record: KeratinoSens HaCaT ARE-luciferase, luminescence, 24 h; series mostly up to 92.4 µM. From the text:
National Center for Advancing Translational Sciences [NCATS]
Division of Preclinical Innovation [DPI]
U.S. Environmental Protection Agency [EPA]
National Institutes of Environmental Health Sciences [NIEHS]
National Toxicology Program [NTP]
U.S. Food and Drug Administration [FDA]
Oxidative stress has been implicated in the pathogenesis of a variety of diseases ranging from cancer to neurodegeneration. The antioxidant response element (ARE) signaling pathway plays an important role in the amelioration of oxidative stress. The KeratinoSens (Givaudan, Switzerland) is an in vitro test method which quantifies luciferase induction as a measure of activation of Keap1-Nrf2-antioxidationt/electrophile response element (ARE) dependant pathway in HaCaT human keratinocytes stably transfected with a selectable plasmid. The KeratinoSens assay is a cell-based assay with a reporter cell line to detect potential skin sensitizers by their ability to induce the Nrf2/ARE-response. The activation of the report gene under culture conditions can be detected by ONE-Glo Luciferase Assay System (Promega, Madison, WI). This cell line has been used to screen the Tox21 10K compound library to identify agonists that induce oxidative stress. The cytotoxicity of the Tox21 compound library against the KS-ARE cell line was tested in parallel by measuring the cell viability using CellTiter- Fluor assay system (Promega, Madison, WI) in the same wells.
HaCaT derived cell line KeratinoSens were dispensed at 1,500 cells/5uL/well in 1536-well white wall/solid bottom plates using a Multidrop Combi (ThermoFisher Scientific, Waltham, MA) dispenser. After the assay plates were incubated at 37 C/5% CO2 for 5 h, 23 nL of compounds dissolved in DMSO, positive controls or DMSO only was transferred to the assay plate by a pintool workstation (Kalypsys, San Diego, CA). The plates were incubated at 37 C/5% CO2 for 23 h, followed by addition of 1uL/well of CellTiter-Fluor reagent into the assay plates using a Flying Reagent Dispenser (Aurora Discovery, San Diego, CA) for cell viability readout that measures cytotoxicity. After 1 h incubation at 37 C/5% CO2 the fluorescence intensity was measured using a ViewLux (PerkinElmer, Shelton, CT) plate reader. Then 4uL/well of One-Glo were added using a Flying Reagent Dispenser. After the plates were incubated at room temperature for 30 min, the luminescence intensity in the assay plates was measured using ViewLux plate reader.
(In a reporter assay the amount or activity of a reporter protein is the signal.)
With `Brc1ccc(Br)c(Br)c1`, the Potency result was “inactive”.

Take `CCCCCCCCO`: the Potency result is “inactive”.

With `CC(=O)Nc1cccc(O)c1`, the Potency entry is “inactive”.

As to `C[C@]12CC[C@@H]3c4ccc(O)cc4CC[C@H]3[C@@H]1CC[C@@H]2O`, the Potency result is “inactive”.

Regarding `CCCOC(=O)c1cc(O)c(O)c(O)c1`, the Potency result was “inactive”.

Take `CC(C)NCC(O)c1ccc(O)c(O)c1` (stereo not given): the Potency entry was “inactive”.

Take `COC(=O)c1ccc(C=O)cc1`: the Potency result was “inactive”.

As to `CCCCC(CC)COC(=O)CCCCC(=O)OCC(CC)CCCC` (stereo not given), the Potency entry was “inactive”.

With `CCC(C)OC(=O)c1ccc(O)cc1` (stereo not given), the Potency entry is “inactive”.

For the compound `OC[C@H]1O[C@@H](Oc2ccc(O)cc2)[C@H](O)[C@@H](O)[C@@H]1O`, the Potency result is “inactive”.

In the case of `CCC(C)C=O` (stereo not given), the Potency entry was “inactive”.

As for `Clc1cc(Cl)c(Cl)cc1Cl`, the Potency result was “inactive”.

For the compound `C=C(C)C(N)=O`, the Potency entry was “inactive”.

With `CCNC(=S)NCC`, the Potency result was “inactive”.

With `CC(=O)/C=C/C1=C(C)CCCC1(C)C`, the Potency result was “inactive”.

Regarding `CCO[Si](CCCN)(OCC)OCC`, the Potency result was “inactive”.

For the compound `CC1(C)O[C@@H]2[C@@H](CO[C@@]3(COS(N)(=O)=O)OC(C)(C)O[C@@H]23)O1`, the Potency result is “inactive”.

In the case of `O=C1CCCCCN1`, the Potency result is “inactive”.

Regarding `NC(N)=Nc1nc(CSCC/C(N)=N/S(N)(=O)=O)cs1`, the Potency result is “inactive”.

With `CN(C)C(=O)Nc1ccc(Cl)c(Cl)c1`, the Potency result was “inactive”.

As to `O=C1CCc2ccccc2O1`, the Potency entry is “inactive”.

Regarding `NC=O`, the Potency result was “inactive”.

With `O=C1CCCC1`, the Potency result was “inactive”.

For the compound `CC(C)CC(C)CC(O)CC(C)C` (stereo not given), the Potency entry was “inactive”.

With `CC1Cc2ccccc2N1NC(=O)c1ccc(Cl)c(S(N)(=O)=O)c1` (stereo not given), the Potency result is “inactive”.

Take `Cc1ccc(C(C)C)cc1`: the Potency result was “inactive”.

In the case of `COc1ccc(Nc2ccccc2)c(C)c1`, the Potency result was “inactive”.

For `O=C(O)CN(CC(=O)O)CC(=O)O`, the Potency result is “inactive”.

Turning to `CCCCCCCCCC`, the Potency entry is “inactive”.

With `C[Si](C)(C)N[Si](C)(C)C`, the Potency entry was “inactive”.

As for `COc1cc2c(c(OC)c1OC)-c1ccc(OC)c(=O)cc1[C@@H](NC(C)=O)CC2`, the Potency was 152 nM (active) and 217 nM (active) and 188 nM (active).

`O=c1cc[nH]c(=O)[nH]1`: the Potency result is “inactive”.

As for `O=c1ccc2ccccc2o1`, the Potency result is “inactive”.

`C=C(C)C1CC=C(C)CC1` (stereo not given): the Potency entry was “inactive”.

Regarding `CC1(C)O[C@@H]2C[C@H]3[C@@H]4CCC5=CC(=O)C=C[C@]5(C)[C@@]4(F)[C@@H](O)C[C@]3(C)[C@]2(C(=O)CO)O1`, the Potency result is “inactive”.

In the case of `Cc1c(C(N)=O)cc([N+](=O)[O-])cc1[N+](=O)[O-]`, the Potency result was “inactive”.

`CCCC(=O)O`: the Potency result was “inactive”.

Consider `CCCCOC(=O)CCCCCCCCC(=O)OCCCC`, for which the Potency entry is “inactive”.

As for `Cc1cccc(C)c1`, the Potency result is “inactive”.

Consider `CC1(C)NC(=O)N(c2ccc([N+](=O)[O-])c(C(F)(F)F)c2)C1=O`, for which the Potency entry was “inactive”.
